According to PubChem BioAssay (Tox21):
Inconclusive results are not listed. Where a call stands in place of a potency, no number is given. Calls of active or inactive are those of the source. Unless noted, calls follow the shape of the dose curve; as a rule, active = well fitted curve in the direction sought with a large enough effect in the repeat runs; inconclusive = weak or mixed curves; inactive = no such curve, though single readings can be large; an effect the other way counts as inactive or inconclusive.

How the values were obtained:
[1] = qHTS assay to identify aromatase inhibitors - cell viability counter screen (AID 743084);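 also: cells stimulated with testosterone during compound exposure; nearly all actives have a fitted effect of over 55% in size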; also: potency is read from the fitted curve at half-maximal effect
[2] = biological target: Aryl hydrocarbon receptor (Homo sapiens) (UniProt P35869); test: qHTS assay to identify small molecule that activate the aryl hydrocarbon receptor (AhR) signaling pathway (AID 743085);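 also: HG2L7.5c1 human HepG2 liver cells with stably integrated DRE-driven firefly reporter; series mostly up to about 70 µM; nearly all actives have a fitted effect of over 15% in size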
Summary of the method: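 Luminescence (ONE-Glo) from a dioxin-responsive-element luciferase reporter in HG2L7.5c1 HepG2 cells after 24 hr compound exposure at 37C; viability measured by CellTiter-Fluor fluorescence beforehand.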

[3] = qHTS assay to identify small molecule that activate the aryl hydrocarbon receptor (AhR) signaling pathway - cell viability counter screen (AID 743086); also: nearly all actives have a fitted effect of over 45% in size; also: potency is read from the fitted curve at half-maximal effect
Summary of the method: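 Cytotoxicity counter screen: CellTiter-Fluor signal (30 min, 37 C) in 4000 HepG2 cells/well carrying the DRE-luciferase reporter, following 24 h compound exposure at 37 C.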

[4] = qHTS assay to identify small molecule antagonists of the peroxisome proliferator-activated receptor gamma (PPARg) signaling pathway - cell viability counter screen (AID 743194); also: nearly all actives have a fitted effect of over 55% in size; also: potency is read from the fitted curve at half-maximal effect
Summary of the method: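 Viability was measured as CellTiter-Glo luminescence in GeneBLAzer PPARg UAS-bla HEK293H cells. These cells had been exposed 17 h at 37 C to compounds together with rosiglitazone at 50 nM final, with the beta-lactamase readout taken in the same wells.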

[5] = qHTS assay for small molecule agonists of the antioxidant response element (ARE) signaling pathway (AID 743202; active = well fitted activation curve with a large enough effect in the signal ratio in the repeat runs, not every such curve was filed as active; the % refers to the signal ratio; also: potency is read from the fitted curve at half-maximal effect)
Summary of the method: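 Beta-lactamase reporter activity, read as fluorescence intensity, reflects ARE/Nrf2 pathway induction in HepG2 cells after 16 h compound exposure at 37 C; substrate loading was 2 h at room temperature.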

[6] = qHTS assay for small molecule activators of the heat shock response signaling pathway - cell viability counter screen (AID 743209); also: nearly all actives have a fitted effect of over 50% in size; also: potency is read from the fitted curve at half-maximal effect
Summary of the method: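 Same-well multiplex: after 2.5 h room-temperature incubation with LiveBLAzer B/G substrate and fluorescence reading, CellTiter-Glo reagent was added to HSE-bla HeLa cells that had received compound for 5 h at 37 C; luminescence read after 30 min.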

[7] = qHTS assay to identify small molecule agonists of the peroxisome proliferator-activated receptor delta (PPARd) signaling pathway - cell viability counter screen (AID 743211); also: nearly all actives have a fitted effect of over 55% in size; also: potency is read from the fitted curve at half-maximal effect
Summary of the method: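 Viability was measured as CellTiter-Glo luminescence (30 min, room temperature) in the same wells as the beta-lactamase readout. GeneBLAzer PPARd UAS-bla HEK293H cells received compound after 5 h plating and were incubated 17 h at 37 C.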

[8] = qHTS assay to identify small molecule antagonists of the farnesoid-X-receptor (FXR) signaling pathway - cell viability counter screen (AID 743221; active = well fitted cell-killing curve with a large enough effect in the repeat runs, not every such curve was filed as active; also: nearly all actives have a fitted effect of over 50% in size; also: potency is read from the fitted curve at half-maximal effect)
Summary of the method: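 Cytotoxicity counter screen run in the FXR-bla reporter wells: HEK 293T cells exposed to compound with 50 uM (final) chenodeoxycholic acid for 16 h, 37 C, then viability measured by CellTiter-Glo luminescence after 30 min, room temperature.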

[9] = biological target: Peroxisome proliferator-activated receptor gamma (Homo sapiens) (UniProt P37231); test: qHTS assay to identify small molecule agonists of the peroxisome proliferator-activated receptor gamma (PPARg) signaling pathway (AID 743094; active = well fitted activation curve with a large enough effect in the signal ratio in the repeat runs, not every such curve was filed as active; the % refers to the signal ratio)
Summary of the method: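 Cell-based bla reporter, HEK293H background, PPARg-driven UAS. Pre-incubation 5 h, 37C, 5% CO2. Compound 17 h, 37C. Substrate 1 h RT; fluorescence.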

[10] = biological target: Peroxisome proliferator-activated receptor gamma (Homo sapiens) (UniProt P37231); test: qHTS assay to identify small molecule antagonists of the peroxisome proliferator-activated receptor gamma (PPARg) signaling pathway (AID 743191; calls by dose curve; also: series mostly up to about 63 µM; nearly all actives have a fitted effect of over 30% in size)
Summary of the method: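 Beta-lactamase reporter under UAS control in HEK293H PPARg-bla cells; compound treatment 17 h at 37C. Read-out: fluorescence intensity after 1 h room-temperature incubation with LiveBLAzer B/G FRET substrate.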

[11] = qHTS assay for small molecule agonists of the antioxidant response element (ARE) signaling pathway - cell viability counter screen (AID 743203; calls by dose curve; also: nearly all actives have a fitted effect of over 55% in size; also: potency is read from the fitted curve at half-maximal effect)
Summary of the method: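 Measured in the same wells as the beta-lactamase ARE reporter, this read-out is CellTiter-Glo luminescence from HepG2 ARE-bla cells given compounds for 16 hrs.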

[12] = qHTS assay for small molecule activators of the heat shock response signaling pathway (AID 743210; active = well fitted activation curve with a large enough effect in the signal ratio in the repeat runs, with a control signal flat, not every such curve was filed as active; the % refers to the signal ratio;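 also: HeLa cells with beta-lactamase reporter driven by heat shock elements; series mostly up to about 63 µM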)
Summary of the method: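 Fluorescence from a cleaved B/G FRET substrate (2.5 h, room temp) reports HSE-driven beta-lactamase in HeLa cells treated 5 h at 37 C with DMSO-dissolved compounds.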

[13] = biological target: Peroxisome proliferator-activated receptor delta (Homo sapiens) (UniProt Q03181); test: qHTS assay to identify small molecule agonists of the peroxisome proliferator-activated receptor delta (PPARd) signaling pathway (AID 743212; calls by dose curve)
Summary of the method: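 Steps: seed PPARd-bla HEK293H cells; incubate 5 h, 37 C, 5% CO2; add compounds in DMSO; incubate, 37 C; add LiveBLAzer B/G FRET substrate; hold 2 h at room temperature; measure fluorescence.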

[14] = qHTS assay to identify small molecule antagonists of the peroxisome proliferator-activated receptor delta (PPARd) signaling pathway - cell viability counter screen (AID 743213); also: nearly all actives have a fitted effect of over 50% in size; also: potency is read from the fitted curve at half-maximal effect
Summary of the method: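 PPARd-bla HEK293H cells were treated with compounds plus agonist L165041 (300 nM final) for 17 h at 37 C. Viability was then read in the same wells by CellTiter-Glo luminescence after 30 min at room temperature.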

[15] = biological target: Peroxisome proliferator-activated receptor delta (Homo sapiens) (UniProt Q03181); test: qHTS assay to identify small molecule antagonists of the peroxisome proliferator-activated receptor delta (PPARd) signaling pathway (AID 743215; active = well fitted inhibition curve with a large enough effect in the signal ratio in the repeat runs, not every such curve was filed as active; the % refers to the signal ratio;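 also: cells stimulated with agonist L165041 at 300 nM final during compound exposure; series mostly up to about 62 µM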)
Summary of the method: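 Fluorescence from cleaved LiveBLAzer B/G FRET substrate (2 h, room temperature) reports PPARd-driven beta-lactamase in HEK293H UAS-bla cells. Cells had been treated 17 h at 37 C with compound plus 300 nM final L165041.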

[16] = biological target: Bile acid receptor (Homo sapiens) (UniProt Q96RI1); test: qHTS assay to identify small molecule antagonists of the farnesoid-X-receptor (FXR) signaling pathway (AID 743217; active = well fitted inhibition curve with a large enough effect in the signal ratio in the repeat runs, not every such curve was filed as active; the % refers to the signal ratio)
Summary of the method: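 FRET fluorescence after 2 h room-temperature LiveBLAzer loading gives the readout. Prior step: FXR-bla HEK 293T cells, seeded and incubated 5 h, received test compounds plus 50 uM final CDCA for 16 h at 37 °C.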

[17] = qHTS assay to identify small molecule agonists of the farnesoid-X-receptor (FXR) signaling pathway - cell viability counter screen (AID 743218); also: nearly all actives have a fitted effect of over 45% in size; also: potency is read from the fitted curve at half-maximal effect
Summary of the method: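 Readout: CellTiter-Glo luminescence, 30 min RT, multiplexed after the FXR-bla FRET reading. HEK 293T FXR-UAS-bla cells received compound 5 h post-plating and were incubated 16 h at 37 C.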

[18] = biological target: Bile acid receptor (Homo sapiens) (UniProt Q96RI1); test: qHTS assay to identify small molecule agonists of the farnesoid-X-receptor (FXR) signaling pathway (AID 743220; active = well fitted activation curve with a large enough effect in the signal ratio in the repeat runs, not every such curve was filed as active; the % refers to the signal ratio)
Summary of the method: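 FXR-UAS-bla HEK 293T cells carrying a UAS-driven beta-lactamase reporter were plated for 5 h at 37C/5% CO2, then exposed to DMSO-dissolved Tox21 10K compounds for 16 h at 37C. A LiveBLAzer B/G FRET substrate was loaded for 2 h at room temperature before fluorescence reading.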

[19] = biological target: Vitamin D3 receptor (Homo sapiens) (UniProt P11473); test: qHTS assay to identify small molecule agonists of the vitamin D receptor (VDR) signaling pathway (AID 743222; calls by dose curve)
Summary of the method: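 Following 4 h attachment at 37C, VDR-bla cells (2,000 per well) received DMSO-dissolved compounds or controls. After 16 h incubation, LiveBLAzer B/G FRET substrate was added and fluorescence read 2 h later at room temperature.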

[20] = biological target: Vitamin D3 receptor (Homo sapiens) (UniProt P11473); test: qHTS assay to identify small molecule antagonists of the vitamin D receptor (VDR) signaling pathway (AID 743223; active = well fitted inhibition curve with a large enough effect in the signal ratio in the repeat runs, not every such curve was filed as active; the % refers to the signal ratio)
Summary of the method: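 Antagonist mode: compound added to VDR-bla cells alongside agonist 1alpha,25-dihydroxyvitamin D3 (3 nM final), incubation 16 h at 37C. Read-out is LiveBLAzer FRET fluorescence, 2 h at room temperature.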

Chain of Vitamin D3 receptor (Homo sapiens) (P11473 whole entry, looked up): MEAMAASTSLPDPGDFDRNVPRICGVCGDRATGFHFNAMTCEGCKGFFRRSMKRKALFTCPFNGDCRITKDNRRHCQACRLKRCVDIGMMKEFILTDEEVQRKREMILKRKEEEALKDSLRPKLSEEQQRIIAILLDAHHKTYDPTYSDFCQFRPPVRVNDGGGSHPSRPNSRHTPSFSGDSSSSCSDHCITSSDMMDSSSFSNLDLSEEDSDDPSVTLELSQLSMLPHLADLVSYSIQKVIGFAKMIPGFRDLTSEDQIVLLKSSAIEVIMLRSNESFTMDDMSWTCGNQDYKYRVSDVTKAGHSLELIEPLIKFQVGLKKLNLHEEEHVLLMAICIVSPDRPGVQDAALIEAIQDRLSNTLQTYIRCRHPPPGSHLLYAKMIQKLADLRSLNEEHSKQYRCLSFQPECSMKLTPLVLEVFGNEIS
Chain of Peroxisome proliferator-activated receptor gamma (Homo sapiens) (P37231 whole entry, looked up): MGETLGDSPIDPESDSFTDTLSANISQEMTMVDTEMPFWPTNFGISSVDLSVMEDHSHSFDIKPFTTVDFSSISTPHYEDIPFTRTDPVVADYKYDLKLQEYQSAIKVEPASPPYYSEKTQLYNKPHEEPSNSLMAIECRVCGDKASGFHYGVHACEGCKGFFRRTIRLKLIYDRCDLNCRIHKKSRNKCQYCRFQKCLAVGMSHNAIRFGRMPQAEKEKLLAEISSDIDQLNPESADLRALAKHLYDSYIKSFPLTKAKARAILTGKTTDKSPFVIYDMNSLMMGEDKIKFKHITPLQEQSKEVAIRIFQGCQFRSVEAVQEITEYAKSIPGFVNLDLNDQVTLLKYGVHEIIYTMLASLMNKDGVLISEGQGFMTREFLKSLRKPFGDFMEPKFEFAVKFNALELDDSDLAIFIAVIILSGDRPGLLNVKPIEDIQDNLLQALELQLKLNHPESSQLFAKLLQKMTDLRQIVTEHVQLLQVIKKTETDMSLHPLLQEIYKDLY
Chain of Aryl hydrocarbon receptor (Homo sapiens) (P35869 whole entry, looked up): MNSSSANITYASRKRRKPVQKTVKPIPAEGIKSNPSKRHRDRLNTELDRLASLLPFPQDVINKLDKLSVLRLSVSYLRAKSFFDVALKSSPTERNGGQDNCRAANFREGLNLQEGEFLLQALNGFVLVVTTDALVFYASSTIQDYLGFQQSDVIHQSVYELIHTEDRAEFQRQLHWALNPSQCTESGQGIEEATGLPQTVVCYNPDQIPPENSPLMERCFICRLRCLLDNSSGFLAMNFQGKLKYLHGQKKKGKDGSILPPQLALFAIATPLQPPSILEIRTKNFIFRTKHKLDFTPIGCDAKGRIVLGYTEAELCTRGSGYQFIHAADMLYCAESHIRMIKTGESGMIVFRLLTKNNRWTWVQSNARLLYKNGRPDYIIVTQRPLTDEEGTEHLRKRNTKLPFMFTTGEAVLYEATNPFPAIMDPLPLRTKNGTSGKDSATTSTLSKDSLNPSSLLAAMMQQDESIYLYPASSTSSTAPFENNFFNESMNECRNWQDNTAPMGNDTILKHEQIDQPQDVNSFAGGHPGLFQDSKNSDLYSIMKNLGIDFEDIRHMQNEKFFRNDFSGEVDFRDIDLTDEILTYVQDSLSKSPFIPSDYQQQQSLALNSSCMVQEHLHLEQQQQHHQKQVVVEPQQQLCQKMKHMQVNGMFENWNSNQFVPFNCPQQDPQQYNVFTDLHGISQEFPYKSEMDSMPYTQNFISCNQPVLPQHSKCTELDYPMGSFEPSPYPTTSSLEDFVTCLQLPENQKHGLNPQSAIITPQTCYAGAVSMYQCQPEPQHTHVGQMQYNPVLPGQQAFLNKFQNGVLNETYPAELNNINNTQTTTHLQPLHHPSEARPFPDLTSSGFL
Chain of Peroxisome proliferator-activated receptor delta (Homo sapiens) (Q03181 whole entry, looked up): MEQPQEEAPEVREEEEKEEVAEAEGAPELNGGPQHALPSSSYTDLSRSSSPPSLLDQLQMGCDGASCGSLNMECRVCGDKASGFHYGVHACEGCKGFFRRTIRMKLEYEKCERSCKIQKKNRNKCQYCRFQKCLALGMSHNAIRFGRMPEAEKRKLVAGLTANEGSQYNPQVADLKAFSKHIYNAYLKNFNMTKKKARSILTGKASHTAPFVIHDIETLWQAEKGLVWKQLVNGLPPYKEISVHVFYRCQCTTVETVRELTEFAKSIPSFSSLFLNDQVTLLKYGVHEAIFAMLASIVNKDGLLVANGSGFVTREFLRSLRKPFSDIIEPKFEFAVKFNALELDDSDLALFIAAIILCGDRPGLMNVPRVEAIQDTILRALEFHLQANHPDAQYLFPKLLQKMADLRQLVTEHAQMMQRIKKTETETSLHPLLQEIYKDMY
Chain of Bile acid receptor (Homo sapiens) (Q96RI1 whole entry, looked up): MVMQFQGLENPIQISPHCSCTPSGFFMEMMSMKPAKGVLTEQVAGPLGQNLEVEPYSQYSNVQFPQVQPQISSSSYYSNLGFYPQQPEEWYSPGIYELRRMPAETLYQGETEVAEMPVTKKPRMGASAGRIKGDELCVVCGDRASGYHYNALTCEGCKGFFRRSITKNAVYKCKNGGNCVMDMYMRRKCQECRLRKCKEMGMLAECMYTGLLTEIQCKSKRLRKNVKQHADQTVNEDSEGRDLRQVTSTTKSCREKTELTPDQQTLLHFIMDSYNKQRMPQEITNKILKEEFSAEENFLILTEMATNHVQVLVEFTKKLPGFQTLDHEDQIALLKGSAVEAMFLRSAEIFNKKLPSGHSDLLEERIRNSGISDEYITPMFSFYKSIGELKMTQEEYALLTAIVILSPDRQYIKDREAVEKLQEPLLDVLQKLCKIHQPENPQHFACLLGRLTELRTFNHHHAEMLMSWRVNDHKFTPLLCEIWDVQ

| Structure (SMILES) | Potency [1] | Potency [2] | Potency [3] | Potency [4] | Potency [5] | Potency [6] | Potency [7] | Potency [8] | Potency [9] | Potency [10] | Potency [11] | outcome [12] | outcome [13] | Potency [14] | outcome [15] | outcome [16] | Potency [17] | outcome [18] | outcome [19] | Potency [20] |
| --- | --- | --- | --- | --- | --- | --- | --- | --- | --- | --- | --- | --- | --- | --- | --- | --- | --- | --- | --- | --- |
| O=C(O)Cc1cc(I)c(Oc2ccc(O)c(I)c2)c(I)c1 | inactive | inactive | inactive | 24.5 µM (active) | 15.4 µM (active) | inactive | inactive | 54.9 µM (active) | – | – | – | – | – | – | – | – | – | – | – | – |
| CCCCc1cc2ccccc2c(OCCN(C)C)n1 | inactive | inactive | – | inactive | inactive | – | – | inactive | inactive | inactive | inactive | inactive | inactive | inactive | inactive | inactive | inactive | inactive | inactive | – |
| CCN1CCC[C@H]1CNC(=O)c1c(OC)ccc(Br)c1OC | inactive | inactive | – | inactive | inactive | inactive | inactive | inactive | inactive | inactive | inactive | inactive | inactive | inactive | inactive | inactive | inactive | inactive | inactive | – |
| CC(C)(C)c1ccc(OCC2CO2)cc1 (stereo unspecified) | inactive | inactive | inactive | inactive | inactive | inactive | inactive | inactive | – | – | inactive | – | inactive | inactive | – | – | inactive | – | inactive | – |
| C[Si](C)O[Si](C)(C)O[Si](C)(C)O[Si](C)C | inactive | inactive | – | – | inactive | inactive | inactive | inactive | inactive | inactive | inactive | – | – | inactive | – | – | inactive | – | inactive | – |
| CN(C)CC[C@@H](c1ccc(Br)cc1)c1ccccn1 | inactive | inactive | – | – | – | inactive | – | – | inactive | inactive | inactive | inactive | inactive | inactive | inactive | inactive | inactive | inactive | – | – |
| CCOC(=O)CC(C)C | inactive | inactive | – | – | inactive | inactive | inactive | inactive | inactive | inactive | inactive | inactive | inactive | inactive | – | – | inactive | – | inactive | – |
| Nc1nc(N)c2nc(CNc3ccc(C(=O)N[C@@H](CCC(=O)O)C(=O)O)cc3)cnc2n1 | inactive | inactive | inactive | – | – | inactive | – | – | – | – | 0.0051 µM (active) | – | – | – | – | – | – | – | – | – |
| CCCCCCCCCCCCCCC1CO1 (stereo unspecified) | inactive | inactive | – | inactive | inactive | – | inactive | inactive | inactive | inactive | inactive | inactive | inactive | inactive | inactive | – | inactive | – | – | inactive |
| CCCCCCc1ccc(N)cc1 | inactive | inactive | inactive | inactive | – | inactive | – | inactive | – | – | – | inactive | – | inactive | inactive | inactive | – | – | inactive | – |
| O=c1c2ccccc2nnn1CCl | inactive | inactive | – | – | – | inactive | inactive | inactive | inactive | inactive | inactive | inactive | inactive | inactive | inactive | – | inactive | – | inactive | inactive |
| NC(N)=NN=C(/C=C/c1ccc([N+](=O)[O-])o1)/C=C/c1ccc([N+](=O)[O-])o1 | 5.31 µM (active) | – | 7.5 µM (active) | 2.11 µM (active) | – | 5.31 µM (active) | 9.44 µM (active) | 23.7 µM (active) | – | – | 5.96 µM (active) | – | – | 9.44 µM (active) | – | – | 10.6 µM (active) | – | – | – |
| NC1CCN(c2nc3c(cc2F)c(=O)c(C(=O)O)cn3-c2ccc(F)cc2F)C1 (stereo unspecified) | inactive | inactive | – | inactive | 26.6 µM (active) | – | inactive | inactive | – | – | – | – | – | inactive | – | – | inactive | – | – | – |
| CNCC[C@@H](Oc1ccccc1C)c1ccccc1 | inactive | inactive | – | inactive | – | – | – | inactive | – | – | inactive | inactive | – | inactive | – | – | inactive | – | inactive | – |
